# FXIa mix inh – factor XIa (human) inhibition, mixture screen. P03951. purified FXIa, fluorogenic substrate, pooled mixtures. inhibition, % at 5 µM. actives 0.19% (n = 62,000). AID 680;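 also: each value is inhibition by a whole ten-compound pool holding the compound; 0% = enzyme with no mixture and 100% = wells lacking enzyme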
# FXIIa mix inh – factor XIIa (human) inhibition, mixture screen; P00748; purified FXIIa, fluorogenic substrate, pooled mixtures; inhibition, % at 5 µM; actives 0.2% (n = 62,000); AID 684;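 also: 0% = enzyme without compound and 100% = no enzyme blank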
# HePTP inhibitor – blocks human HePTP tyrosine phosphatase; recombinant HePTP phosphatase activity, OD absorbance; inhibition, % at 20 µM; actives 0.64% (n = 110,000); AID 521; in the data active = inhibition above about 50%;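 also: plate controls were vehicle for no effect and reference inhibitor for full effect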
# Target sequence (P35236 whole entry, looked up): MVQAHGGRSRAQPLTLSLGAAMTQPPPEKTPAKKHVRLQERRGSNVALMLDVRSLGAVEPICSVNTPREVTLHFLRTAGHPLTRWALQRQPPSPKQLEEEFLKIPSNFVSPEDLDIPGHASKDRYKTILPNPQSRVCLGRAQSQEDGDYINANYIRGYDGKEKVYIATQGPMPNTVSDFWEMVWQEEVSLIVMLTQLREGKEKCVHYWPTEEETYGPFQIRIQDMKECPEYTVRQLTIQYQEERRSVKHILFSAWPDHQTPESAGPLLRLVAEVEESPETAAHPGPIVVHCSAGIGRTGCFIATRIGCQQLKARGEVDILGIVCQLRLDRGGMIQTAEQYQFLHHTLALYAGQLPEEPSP
# Candida biofilm – kills Candida albicans biofilms | actives 0.14% (n = 85,000) | inhibition, % at 6 µM | C. albicans biofilm + clotrimazole, Alamar Blue | AID 834;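 active = inhibition above 20%; inactive = inhibition below 20%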;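 also: preformed 24 hr biofilms exposed to compound for 48 hr; 0% = biofilm without compound and 100% = blank killed by clotrimazole plus chlorhexidine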
# D1 mod – allosteric modulators of human D1 dopamine receptor. P21728. B-score at 10 µM. AID 641. HEK293 D1, CRE-luciferase, dopamine EC30 potentiation; actives deviate in either direction. actives 5.9% (n = 58,000);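 active = luminescence count or its row- and column-corrected plate score outside the 99.7% band of the plate's sample wells, on either side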
# TNAP act DEA – activators of human TNAP at intermediate phosphate acceptor. activation factor at 20 µM. purified TNAP, CDP-star luminescence, 100 mM DEA, 30 min; active compounds read high; scale: 0 levamisole-inhibited, 1 vehicle-only enzyme. AID 813. 64,000 tested, under 10 active. P05186;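 active = activation factor of at least 2 at 20 µM, relative to controls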
# D1 PAM confirm – confirmation of human D1 dopamine receptor allosteric modulators; actives 88% (n = 2,200); HEK293 D1 CRE-luciferase, dopamine EC30 potentiation; active compounds read high; shares compounds with D1 mod; luminescence at 10 µM;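 active = luminescence in either of two replicates above the same-plate mean plus 3 SD of the low-dose dopamine control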
# D1 no dopamine – D1 (human) signaling in absence of dopamine; HEK293 D1 CRE-luciferase, luminescence, no dopamine; active compounds read high; AID 646; actives 0.8% (n = 1,900); luminescence at 10 µM; shares compounds with D1 mod; in the data active = luminescence above about 3900
# Isoprot counter – alters isoproterenol CRE-luciferase response in HEK293 cells; shares compounds with D1 mod; HEK293 D1 CRE-luciferase, isoproterenol EC30 counter-screen; active compounds read high; luminescence at 10 µM; actives 63% (n = 2,200); AID 647;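 active = luminescence in either replicate above plate mean of wells with a partly effective reference agonist dose plus 3 SD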;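 also: isoproterenol raises cAMP through native beta-adrenoceptor Gs so signal bypasses D1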
# * = called active by the depositor; . = no result shown. The sample as a whole holds a higher share of hits than the screen did. Rule as the data show it, unless noted: active = inhibition above about 20% (passing the limit was not always enough); inactive = the rest.
SMILES,FXIa mix inh,FXIIa mix inh,HePTP inhibitor,Candida biofilm,D1 mod,TNAP act DEA,D1 PAM confirm,D1 no dopamine,Isoprot counter
Cc1ccccc1OCCn1nc(C(=O)O)c2ccccc2c1=O,-1,13,9,7,3.9*,0.9,7632*,1464,3756*
Cc1noc(C)c1CSc1nc2sc(C)c(C)c2c(=O)n1C1CCCC1,6,0,-6,12,10*,0.9,13364*,1472,5220*
CCn1c(=O)c2cc(S(=O)(=O)NC3CCCCC3)ccc2n(CC)c1=O,11,7,9,-1,4.2*,0.9,6924*,1232,2356
O=C(CSC1CC(=O)N(c2ccc(F)cc2)C1=O)Nc1ccc2ccccc2c1 (stereo unspecified),.,.,-8,.,.,.,.,.,.
Cn1c(=O)oc2cc(S(=O)(=O)NCc3ccco3)ccc21,-1,1,27,12,0.78,0.9,.,.,.
CCCc1[nH]nc2c1C(c1cc(OC)ccc1F)C(C#N)=C(N)O2 (stereo unspecified),8,-15,10,-7,8.2*,1,9940*,.,3020*
c1cncc(-c2nc(NCc3ccco3)c3ccccc3n2)c1,4,5,14,0,7.3*,0.9,11656*,.,3428*
COc1cccc(C2C(C(=O)c3cccs3)=C(O)C(=O)N2CCN(C)C)c1OC (stereo unspecified),10,3,4,7,2.5*,0.9,5748,.,2424
CN1CCN(/N=C/c2ccc([N+](=O)[O-])s2)CC1,.,.,7,.,.,.,.,.,.
COc1ccc(-c2cc(C(F)(F)F)nc(SCC(=O)NCc3ccco3)n2)cc1OC,-9,3,14,4,13*,0.9,18992*,1868,5208*
CCNc1cc2n(c(=O)n1)CCc1cc(OC)c(OC)cc1-2,-5,4,1,1,1.8,1,.,.,.
CCOc1ccc(/C=C2/NC(=S)NC2=O)cc1,.,.,-3,.,.,.,.,.,.
CC(C)(C)NCC(O)c1cc(O)cc(O)c1 (stereo unspecified),-18,5,10,14,8.1*,0.9,7100*,2544,6212*
CCCCc1nc(NCCN2CCOCC2)c(C#N)c2c1COC(C)(C)C2,-3,-20,4,13,5.8*,0.9,11452*,1780,8292*
O=C(NC(=S)Nc1ccc2oc(-c3ccc(Cl)c(Cl)c3)nc2c1)c1ccccc1,.,.,-14,.,.,.,.,.,.
Cc1ccccc1OCC(O)Cn1c(NCCN(C)C)nc2c1c(=O)n(C)c(=O)n2C (stereo unspecified),10,3,10,7,8.2*,0.9,4948,1480,3536
CCC(C(=O)NC1CCCC1)N(Cc1cccs1)C(=O)Cn1nnc(-c2ccc(OC)c(OC)c2)n1 (stereo unspecified),.,.,.,2,.,.,.,.,.
COC(=O)c1ccc(OC)c(CSc2nnc(COc3ccc(OC)cc3)o2)c1,2,1,-1,2,6.4*,1,5284,1456,2392
CCOc1ccc(C2C(C#N)=C(N)SC(N)=C2C#N)cc1OC,.,.,5,-2,6.1*,0.9,10912*,1684,3728
CC1CCc2c(sc(NC(=O)c3cccc(Br)c3)c2C(N)=O)C1 (stereo unspecified),.,.,-14,.,.,.,.,.,.
CNc1oc(-c2ccco2)nc1C#N,-1,-9,-4,6,-0.056,1,.,.,.
CC(C)C(NS(=O)(=O)c1ccc2c3c(cccc13)C(=O)N2)C(=O)O (stereo unspecified),-9,12,2,-9,7*,1,5048,.,2324
CCCNc1cc(C)oc(=O)c1C(=O)CCC,.,.,.,6,.,.,.,.,.
COc1ccccc1NC(=O)c1c(NC(=O)c2cccc(F)c2)sc(-c2ccccc2)c1C,.,.,5,.,.,.,.,.,.
COc1ccc(-c2nnc3n2N=C(C)CS3)cc1OC,1,2,-1,9,-2,0.9,.,.,.
CCn1cc(C(=O)NCCCN(C)c2ccccc2)c(=O)c2cc(S(=O)(=O)N(C)C)ccc21,2,4,-2,5,5.6*,0.9,8908*,1440,4204*

# Screening results (PubChem)
